Here are results for 19 molecules from the supplement of paper PMC12632987.

The chains are these.
B1: traf2_out_11_155_677 (protein)
chain: EKKREINNALVDEMAAIDDATRAALDAIVDAAAAAHPEHAAALRAARDATRPYPGSSRGRALAALFRELGLEDYAAQVEALLAAAQKEKNAALKAHEAKL
B2: traf2_out_20_3_2096 (protein)
chain: EELKKELEKALEEAEKLIKEAIKLADEETAKKLKELLKKLKEAKELPLDDQLVELSEVRRELLELAEKAKKEGKEELAKILEEAADKINRAMNLAYKIIE
B3: traf2_out_17_178_1700 (protein)
chain: SKEEIRKKISELTDELIDHADRYGTALLARLRAEGVLSPEELAALDAALASGSNRTLLATAEELIPRSAASPETRALLAEWRAETREIAKKIAEAYEKYE
B4: traf2_out_18_167_1855 (protein)
chain: EEELKKKLEEATDELVKLSEVKRLARTALQLLETDPAAFPAAKAALIAALRAHGELAHLADRLEAAPPEEQPAVLEEIVEEAQRLANEKYKEIEELRKKL
B5: traf2_out_5_63_2338 (protein)
chain: SEREELTALAREADRAVRAILEALKAGKREEARKLVEEVAKDPELLRTAIGIARAELKYYSLQPEKKEEEKIAKELLKLLEEAAKRREEEERREREEALA
B6: traf2_out_17_178_1715 (protein)
chain: TKEAARAEISAATDEMIDLAEAAAARLLAIAEAEGSLSPEELAELRRARRLGSARTTRALMRRAIPRSPSAAEVQALLDDFEKRYAELSKKIAEALKKYE
B7: traf2_out_15_180_1332 (protein)
chain: MTEEELEKRIELVAEVADEADERVREELAAAGVTSPEHLALARSGVRAVITHVFAGWEEEAEEVEEIVAARLPEELRPLFRRLVEEARRRAEEALERLKK
B8: traf2_out_6_3_2519 (protein)
chain: MEESLREDARTVLKNMGITTAEQLLRLVKAEVNAVKKLVSRKDVDRADLAGAESVLALTRAMVEVAAEELPDLTEEQKAEMLELIEEAEKLVEEKRKELE
B9: traf2_out_6_3_2518 (protein)
chain: MEESIRRDAAKVLENMGITTAEQLLRLVKANVNAVKKLVSRKDVDRADLAGAESVLNLTRAMVEVAAETLPDLTEEQKAEMLALIEEARELVEKKRKELE
B10: traf2_out_6_3_2529 (protein)
chain: SEEKLREDARTILENMGITTAEQLLRLVKAEVNAVKQLVSRPDVDRADLAGARSVLALTRAMVEVAAETLPSLTPEQAEEALALIDETEKLVEKREKELE
B11: traf2_out_20_3_2058 (protein)
chain: SELDEEIEKKTKELEKKLAELAKLLPPEEAAELAKAWAEVKKAAKEGLEEFLIAVSKLRRLLLELSEEARARGDEKTAKLLEEAAEIAQEIAHLIYKKIE
B12: traf2_out_1_158_906 (protein)
chain: STAVNTLYAVATSIADVYAELAKERGLEKAAALLEKLKEDIKELYEKNKNASLEEFAKKVLELIEEKEKESESLPEEDKALVDIAFRQIKSGVEQVVKLA
B13: traf2_out_16_177_1453 (protein)
chain: ELDRLMDRLVILSELRRAALLAVEGRGDEYREHLARARELAEEAGDEEALALADRIEALIAENTPEAKEELKKLAEELQKEAQKLALEAEKLIKERAKEE
B14: traf2_out_11_169_827 (protein)
chain: EEAEKNRKINDKALELEDKAKKEFKEFVLKLAKEDGLDVEEIKKIFEENKNKSLSAQAAAVIEYFKSKGKEEAAKKVLEKYEELKEKINKEVTAFIKELE
B15: traf2_out_11_155_748 (protein)
chain: EERRKLLQEMNDKITELFDKAREEALKIAEEAAKKHPEHAEEIKKKIEETKGFSYRSFILSMIELFEELGLEEEAKKLKELLEKTQKEANKIVQETEKKL
B16: traf2_out_20_3_2118 (protein)
chain: EELEEELEKELEEALKLLKEAAKLADKKTAKKLEKLAKRLKESRKLSPSDRLVVVSEVRREVRRLRLEAEKKGDKKLAKVLDEAAEELNRAANLLMKIIE
B17: traf2_out_13_95_1130 (protein)
chain: SRETAEKIMEIADEMLDKVLEILKELLKKFEKAGVGVEEIKEAIYLAEHQSINEAIKLLEELAKKYPEFKEELNKAIEEIKKLRREAGKKVAEILKEEKE
B18: traf2_out_11_79_936 (protein)
chain: EEKRQELLKKLEEALKLLKELLEKMKAGTISEEERKEMLDEIERLLQRAAQLALELGLSDTLVEISEAKRHVRLAYSGDLEALEKAIKELEEAIKLVEEA
B19: traf2_out_17_162_1640 (protein)
chain: SPVEEFKERVEKELKELEKRVEELEEKSKKIDEYSKEELSDLIVEASEVKRRARELKQEVLAAKDLIPEEERARILKRLEEIIERAQRIAQKFYDKYLSL

Whole data set: some 1,800 sequences, median “median log2 fold change of GCK-ALFA target abundance (FLAG IP / Myc IP barcode read proportion)” near 0.14, cut for the lowest 2% near -0.84. Shown is part of a subset that was picked to be rich in the lowest values.

This experiment has as its target T1, TRAF2, Q12933.
T1 chain: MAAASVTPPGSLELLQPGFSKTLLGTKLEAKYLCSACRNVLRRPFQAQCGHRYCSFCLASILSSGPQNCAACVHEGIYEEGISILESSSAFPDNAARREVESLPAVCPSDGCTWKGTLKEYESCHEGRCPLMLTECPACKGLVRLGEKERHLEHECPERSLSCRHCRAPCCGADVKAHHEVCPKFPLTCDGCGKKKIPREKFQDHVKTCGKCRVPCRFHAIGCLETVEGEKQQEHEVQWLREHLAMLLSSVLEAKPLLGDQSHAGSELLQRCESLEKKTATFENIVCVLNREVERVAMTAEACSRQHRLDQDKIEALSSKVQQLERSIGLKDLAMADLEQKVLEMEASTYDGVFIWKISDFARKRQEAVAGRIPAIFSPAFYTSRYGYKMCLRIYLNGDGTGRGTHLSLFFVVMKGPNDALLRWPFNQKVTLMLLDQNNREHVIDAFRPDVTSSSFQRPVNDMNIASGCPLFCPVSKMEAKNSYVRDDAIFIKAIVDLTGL
The experiment in a line: median log2 fold change of GCK-ALFA target abundance (FLAG IP / Myc IP barcode read proportion) (log2 ratio); each designed protein is fused to an ALFA-tag nanobody in HEK293 cells to bring the named protein to FLAG-tagged glucokinase (GCK); Myc marks an untargeted standard; higher = target protein stabilised (more abundant). To be noted: target protein: 3xFLAG-MCP-GCK-ALFA reporter; HEK293 landing pad (RPLP). The essentials: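 HEK293 landing-pad cells received a recombined binder library fused to the ALFA nanobody and were induced with 2 μg mL^−1 doxycycline, then transfected with a plasmid encoding a FLAG-tagged target and a Myc-tagged standard. Lysates were collected after 48 h for anti-FLAG and anti-Myc immunoprecipitation, and the circular RNA barcodes were reverse transcribed, amplified and sequenced. Target abundance for each binder is the median log2 ratio of FLAG to Myc barcode read proportions. Barcodes had to reach a proportion of at least 10^−7 in both replicates, each binder needed at least 3 barcodes per replicate, a pseudocount of 10^−6 was applied, and the two replicates were pooled.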
Take B1: the “median log2 fold change” value was -0.00384.
The figure for B2 is 0.177; for B3 it is 0.0128.
The figure for B4 is 0.405; for B5 it is 0.165; for B6 it is -0.171.
Next, B7: -0.0893; B8: -0.45.
In the case of B9, the “median log2 fold change” value is -0.905.
Next, B10: -0.16; B11: 0.144; B12: 0.0998.
Next, B13: -0.267.
With B14, the “median log2 fold change” value is -0.542.
The figure for B15 is 0.302; for B16 it is 0.107; for B17 it is -0.433.
The figure for B18 is 0.397.
As to B19, the “median log2 fold change” value worked out at 0.0147.
